From PubChem
esBAF inh – blocks esBAF chromatin remodeling in mouse ES cells. Bmi1-luciferase knock-in reporter, 24 h; 100% = twice the neutral-well signal. reporter increase, % at 12.5 µM. 2% of 350,000 active; in the data active = activation above about 40%; inconclusive = no clear call, values can overlap the other calls;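 also: a rise in the Bmi1 reporter signal indicates esBAF inhibition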
FGF22 binding – shifts melting point of recombinant human FGF22; AID 651658; activity (Tm shift, normalised), % at 9.99 µM; 1.5% of 340,000 active; Q9HCT0; recombinant FGF22 thermal shift, SYPRO orange fluorescence; percent of sucrose octasulfate shift, DMSO zero;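 active = mean Tm shift, scaled 0 neutral to 100 positive control, at about 1.3% or above, every replicate too, limit read from the data; inconclusive = no clear call, values can overlap the other calls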
Target sequence (Q9HCT0 whole entry, looked up): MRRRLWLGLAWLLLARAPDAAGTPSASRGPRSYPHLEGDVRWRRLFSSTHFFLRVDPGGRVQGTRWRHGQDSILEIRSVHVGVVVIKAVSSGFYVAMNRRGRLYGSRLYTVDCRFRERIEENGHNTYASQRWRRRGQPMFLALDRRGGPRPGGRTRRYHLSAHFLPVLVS
SMARCA2 activ – SMARCA2 function activation, primary screen; MG213 cells, MMTV-luciferase reporter, dexamethasone, overnight; activation, % at 9.1 µM; 1% of 370,000 active; AID 652017; in the data active = activation above about 7.8%
MITF act – activators of MITF-driven TRPM1 promoter activity in SK-MEL-5 cells | SK-MEL-5 TRPM1-promoter luciferase, 24 h; % of positive control, neutral wells = 0 | AID 588334 | 0.75% of 300,000 active | activation, % at 12.5 µM;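 active = mean activation of at least 80% with every replicate also reaching 80%; inconclusive = mean reaches 80% but some replicate falls short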
AF4-AF9 inh – inhibitors of human MLL-AF4/AF9 interaction; AID 651704; P42568; inhibition, % at 10 µM; 0.47% of 350,000 active; AlphaScreen, biotin-AF4 peptide binding to FLAG-AF9;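 active = every replicate reaching a set inhibition limit, whatever the replicate mean, cut at about 25% in these data; inconclusive = mean inhibition reaches that limit but some replicates miss it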
Wnt bcat act – activates Wnt/beta-catenin signaling in a reporter cell assay; activator, plate reader; 1.2% of 300,000 active; activation, % at 9.35 µM; in the data active = activation above about 30%, passing the limit was not always enough; inconclusive = no clear call, values can overlap the other calls
A number is an active result; . = inactive; ? = inconclusive; / = not tested or not shown. This is a sample that favours compounds with a hit; in the whole collection about 4.3% have one here.

SMILES	esBAF inh	FGF22 binding	SMARCA2 activ	MITF act	AF4-AF9 inh	Wnt bcat act
COCC(=O)Nc1sc2c(c1C(=O)OC)CCC(C)C2 (stereo not drawn)	.	/	.	/	/	/
CN(C)C(=O)[C@@H]1[C@@H](CO)[C@@H]2Cn3c(ccc(C4=CCCC4)c3=O)[C@H]1N2S(=O)(=O)c1cn(C)cn1	.	.	/	/	.	/
CCCNC(=O)C[C@@H]1CC[C@H]2[C@H](COc3ccc(NC(=O)c4cccc(C(F)(F)F)c4)cc3C(=O)N2C)O1	.	.	/	/	.	/
CCCN1[C@@H]2c3cccc(=O)n3C[C@H]1[C@H](CO)[C@H]2C(=O)NC1Cc2ccccc2C1	.	.	/	/	.	/
CCNC1(C#N)CCN(Cc2ccccc2)CC1	.	.	.	.	.	.
O=C(/C=C/c1cccc(F)c1)OCC(=O)c1ccc[nH]1	.	.	7.9	.	.	.
CC(C)C(C(=O)NC(C)(C)C)N1C(=O)c2ccccc2C1=O (stereo not drawn)	.	/	.	.	/	.
O=C(/C=C/c1ccc(Br)o1)Nc1nccs1	/	44	.	.	.	43
CN(C)c1ccc(/C=N/NC(=O)CCCO)cc1	/	.	.	.	.	.
COCC(=O)Nc1ccccc1C(=O)Nc1ccc(OC)cc1	.	/	.	.	/	35.5
O=C(O)CCCCC1SCC2NC(=O)NC21 (stereo not drawn)	.	.	.	.	70	.
Oc1ccc(/C=N/NC(=S)NC2CC3CCC2C3)cc1 (stereo not drawn)	46.7	.	.	.	.	.
Cc1ccc(/C=C/C(=O)c2ccc(N3CCOCC3)cc2)s1	/	.	.	91	.	.
COC(=O)[C@]12C[C@H](CC(=O)N3CCSCC3)C(=O)N(Cc3ccc(Cl)cc3Cl)C1=C[C@H](C1CCCC1)O[C@@H]2C	/	/	.	/	/	/
CCOC(=O)c1sc(=NC(=O)c2cccc(Br)c2)n(C)c1C	71	.	.	.	.	.
Cc1cc2nc(N3C(=O)CNC3=S)sc2cc1C	.	43.2	.	.	.	.
Cc1cc(C(=O)COC(=O)c2ccc(F)cc2F)c(C)n1C1CC1	.	.	.	117.6	.	.
COc1ccc2cc(C(=O)c3ccccc3)c(=O)oc2c1	66	/	.	.	/	/
COc1cc(CNc2ccc3[nH]c(=O)[nH]c3c2)ccc1OCc1ccccc1C	47	.	.	.	.	.
O=C(C[C@H]1C[C@H]2c3cc(NC(=O)C4CCOCC4)ccc3O[C@H]2[C@@H](CO)O1)NCc1cccnc1	.	.	/	/	.	/
Cc1ccc(N2C(=O)c3ccccc3C2=O)cc1C	.	/	.	.	.	.
COc1ccc2c3c([nH]c2c1)[C@@H](CO)N(C(=O)CN(C)C)CC31CCN(C(=O)c2ccncc2)CC1	/	.	/	/	.	/
Cc1cc(=O)oc2cc(NS(=O)(=O)c3ccccc3)ccc12	/	.	.	/	.	52
Cc1cc(C(=O)NCC(=O)OCC(=O)NCCc2ccccc2)ccc1[N+](=O)[O-]	/	44	.	.	.	.
C[C@@H]1CN([C@H](C)CO)C(=O)c2cccc(NS(=O)(=O)c3cn(C)cn3)c2O[C@@H]1CN(C)S(C)(=O)=O	.	.	/	/	.	/
SMILES	esBAF inh	FGF22 binding	SMARCA2 activ	MITF act	AF4-AF9 inh	Wnt bcat act
COc1ccc(N/C=C\C(=O)c2ccc(C)cc2)cc1OC	51.7	.	.	.	.	.
C=CCOC(=O)C1=C[C@H](C2CCCCC2)C[C@H](OCc2ccc(CO)cc2)O1	.	.	.	.	.	.
CCCC(=O)Nc1ccc(C(=O)COC(=O)C2CC2)cc1	.	.	.	.	.	48
N#C[C@@H]1[C@@H](c2ccc(C3=CCCCC3)cc2)[C@H](CO)N1S(=O)(=O)c1cccc(F)c1	.	.	/	/	.	/
Cc1ccc(OCc2nc(-c3ccc(-n4cccc4)cc3)no2)cc1C	.	.	.	/	37.5	.
CCS(=O)(=O)Nc1ccc2c(c1)C(=O)N(C)[C@H]1CC[C@@H](CC(=O)OC)O[C@@H]1CO2	.	.	/	/	.	/
C[C@H]1CN([C@@H](C)CO)C(=O)c2cccc(NC(=O)C3CCCCC3)c2O[C@H]1CN(C)C(=O)Nc1ccccc1	.	.	/	/	.	/
CN1CCN(C(=S)c2ccc(-c3cc(Cl)ccc3Cl)o2)CC1	/	.	.	.	?	.
COc1cc(CNc2ccc3[nH]c(=O)[nH]c3c2)ccc1OCc1ccccc1F	47	.	.	.	.	.
O=C(Nc1cccc([N+](=O)[O-])c1)NC1CCCCCCC1	78	.	.	91	.	.
CS(=O)(=O)N1CCN(c2nc3ccc(Cl)cc3s2)CC1	/	.	.	/	/	.
C=CCNC(=O)c1ccccc1NC(=O)COc1ccc(OC)cc1	/	43.7	.	.	.	.
COc1ccc(C(=O)Nc2cc(Cl)ccc2OC(=O)c2ccc(OC)cc2)cc1	69	/	/	.	/	/
COc1cc(NC(=S)N2CCCC(CO)C2)c(OC)cc1Cl (stereo not drawn)	/	44	.	.	.	.
C/C=C/C(=O)OCC(=O)Nc1ccc(C)c(S(=O)(=O)N(C)C)c1	/	44	.	.	.	.
C#CCSc1ncc(-c2ccccc2)cn1	73	.	.	.	.	.
Brc1ccc(N=NNc2ccccc2)cc1	54	.	.	.	.	.
COCC(=O)N1[C@H](CO)[C@@H](c2ccccc2)C12CN(C(=O)Nc1ccccc1F)C2	/	.	/	/	.	/
O=C(NC(=S)Nc1nc(-c2ccc(Br)cc2)cs1)c1ccco1	/	.	.	.	.	.
COCC#Cc1cnc2c(c1)C(=O)N([C@H](C)CO)C[C@H](C)[C@@H](CN(C)C(=O)Nc1cccc(F)c1)O2	.	.	/	/	.	/
O=C(Nc1ccc(-c2ccccc2)cc1)[C@@H]1[C@@H](CO)[C@@H]2Cn3c(cccc3=O)[C@@H]2N1CC1CCCCC1	.	.	/	/	.	/
CCCCc1nc2cc(C(=O)N3CCCC(OCCC)C3)ccc2o1 (stereo not drawn)	63.8	.	.	?	.	.
C[C@@H]1CN([C@@H](C)CO)C(=O)c2cc(C3=CCCCC3)cnc2O[C@@H]1CN(C)C(=O)CN1CCOCC1	.	.	/	/	.	/
Clc1cccc(Nc2ncnc3c2cnn3-c2ccccc2)c1	65	.	.	.	.	.
